Screening results from PubChem BioAssay.
Rows were chosen to be rich in hits. Some 28% of all compounds tested hit in one or more screens of this group.
CYP2C9 activ – activators of human CYP2C9. AID 1024. recombinant CYP2C9, luciferin-H conversion, luminescence; stronger effect = higher value; factor 1 = untreated enzyme, 0 = blocked. activation factor at 5 µM. hit rate 1.4% among 96,000. P11712;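 active = activation factor of 2 or more for CYP2C9 at a 5 µM dose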
Target sequence (P11712 whole entry, looked up): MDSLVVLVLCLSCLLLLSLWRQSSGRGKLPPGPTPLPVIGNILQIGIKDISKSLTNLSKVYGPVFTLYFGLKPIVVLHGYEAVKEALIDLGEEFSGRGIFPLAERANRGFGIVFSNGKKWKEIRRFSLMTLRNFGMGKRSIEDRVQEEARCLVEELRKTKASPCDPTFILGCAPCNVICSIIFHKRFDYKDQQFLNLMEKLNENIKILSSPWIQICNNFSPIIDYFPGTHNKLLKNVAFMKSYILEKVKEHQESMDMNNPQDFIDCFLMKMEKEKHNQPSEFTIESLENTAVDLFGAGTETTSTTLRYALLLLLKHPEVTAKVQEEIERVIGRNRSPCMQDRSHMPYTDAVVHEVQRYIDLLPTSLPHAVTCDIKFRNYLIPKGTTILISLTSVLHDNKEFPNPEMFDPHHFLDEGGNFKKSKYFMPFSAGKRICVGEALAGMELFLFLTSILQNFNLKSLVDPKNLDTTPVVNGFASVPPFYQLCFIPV
CD11b adhes inh – blocks human CD11b/CD18 adhesion to fibrinogen; P05107+P11215; K562 CD11b/CD18 adhesion to fibrinogen, ATPlite luminescence; Mn2+ added to activate the integrin; inhibition, % at 10 µM; hit rate 0.54% among 93,000; AID 1497;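 active = primary inhibition of 50% or more at 10 µM, then 40% or more on retest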
CYP2C9 inh – inhibitors of human CYP2C9; P11712; CYP2C9 Supersomes, luciferin-H conversion, luminescence; inhibition, % at 5 µM; hit rate 20% among 96,000;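 active = blocking of liver enzyme CYP2C9 beyond about 50% at 5 µM, limit read from the data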
CYP2C19 activ – cytochrome P450 2C19 (human) activation; P33261; recombinant CYP2C19, luciferin-H EGE luminescence; stronger effect = higher value; 0 = fully inhibited enzyme, 1 = untreated enzyme; activation factor at 5 µM; 96,000 tested, under 10 active; AID 1025;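 active = activation factor of at least 2 at 5 µM in the primary screen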
CYP2C19 inh – human CYP2C19 inhibition; P33261; CYP2C19 Supersomes, luciferin-H EGE luminescence, 30 min; hit rate 21% among 96,000; inhibition, % at 5 µM;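 active = CYP2C19 inhibition above a set limit at 5 µM in the primary screen, cut at about 50% in these data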
CD11b adhes enh – enhancers of human CD11b/CD18 binding to fibrinogen. activation, % at 10 µM. AID 1499. hit rate 0.07% among 93,000. P05107+P11215. K562 CD11b/CD18 adhesion to fibrinogen, ATPlite luminescence;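 active = 10 µM primary screen giving 50% or more activity, confirmed by 40% or more on retest at that dose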
Each line names hits and unclear results; the compound was inactive in the other large screens.

COc1ccccc1CNC(=O)C1CC(=O)N(c2ccc(C)c(C)c2)C1 (stereo not drawn)	CYP2C9 activ 2.5, CYP2C19 inh 58
Cc1ccc(S(=O)(=O)Cc2ccc(C(=O)NCCCN3CCN(C)CC3)o2)cc1	none
O=C(NCC1CCCO1)[C@@H]1CSC2c3ccccc3C(=O)N21 (stereo partly drawn)	none
Cn1c(CNc2nc3ccccc3n2CCN2CCCCC2)nc2ccccc21	none
Cc1cc(C)n2c(Nc3ccc4c(c3)OCCO4)c(-c3ccco3)nc2n1	CYP2C9 inh 61.7
COC(=O)c1ccc(CN2C(=O)c3ccccc3S2(=O)=O)cc1	CYP2C9 inh 60, CYP2C19 inh 84
CCOC(=O)C1CCCN(c2nc3ccccc3nc2C(C#N)C(=O)NCc2ccccc2)C1 (stereo not drawn)	CYP2C9 inh 62
O=C(Nn1cnnc1)C1Cc2ccccc2CN1S(=O)(=O)c1ccc(F)cc1 (stereo not drawn)	none (no result: CD11b adhes inh, CD11b adhes enh)
COc1ccc(N/N=C(\C=N\O)C(=O)c2ccc(OC)cc2)cc1	CYP2C9 inh 88, CYP2C19 inh 75
COc1cc(NS(=O)(=O)c2ccc3c(c2)n(C)c(=O)n3C)cc(OC)c1	CYP2C9 inh 84, CYP2C19 inh 59
CCn1c(-c2ccc3[nH]c(C)c(C)c3c2)n[nH]c1=S	CYP2C9 inh 90, CYP2C19 inh 78
Brc1ccc(-c2ccc(/C=N/Nc3nc4ccccc4[nH]3)o2)cc1	none (no result: CYP2C9 activ, CYP2C9 inh, CYP2C19 activ, CYP2C19 inh)
COC(=O)c1sc(S(=O)(=O)N2CCCCC2)c(C(=O)OC)c1C	CYP2C19 inh 62
COCc1nc(-c2cc(OC)c(OC)c(OC)c2)no1	CYP2C9 inh 51
CCOC(=O)CC1C(=O)NCCN1C(=O)c1cccc(C(F)(F)F)c1 (stereo not drawn)	none
c1ccc(N2CCN(Cc3ccnc4ccccc34)CC2)cc1	CD11b adhes inh 76.1, CYP2C19 inh 64.4
COc1ccc(S(=O)(=O)NCCSCc2cccc(C)c2)cc1Br	CYP2C9 activ 2.1
CCC1CCCCN1C(=S)Nc1ccc(OC(F)F)cc1 (stereo not drawn)	none (no result: CYP2C9 activ, CYP2C9 inh, CYP2C19 activ, CYP2C19 inh)
O=C(Cc1cccs1)Nc1ccc(S(=O)(=O)N2CCCCC2)cc1	none
C=C(C)Cn1c(CCCNC(=O)CCC)nc2ccccc21	none
O=C(NCc1cccc(Cl)c1)c1cccnc1	none
CCOC(=O)c1c(-c2ccccc2)csc1NC(=O)C1CCCO1 (stereo not drawn)	none
COC(=O)c1sc(S(=O)(=O)N2CCN(c3ccccc3)CC2)c(C(=O)OC)c1C	CYP2C9 inh 78, CYP2C19 inh 89
O=C(CSc1nnnn1C1CCCC1)c1ccc2c(c1)OCCO2	none
CCOc1nc(-c2ccccc2Cl)ccc1C#N	none
Nc1nc(-c2cccnc2)nn1C(=O)c1ccco1	none
CCC(C)C(NC(=O)c1ccccc1NC(=O)c1ccco1)C(=O)O (stereo not drawn)	none
O=C(NCc1ccccc1)N1CCN(c2ccc(Cl)c(Cl)c2)CC1	none
O=C(COC(=O)c1ccc(CNS(=O)(=O)c2ccc(F)c(Cl)c2)cc1)NCC1CCCCC1	none (no result: CYP2C9 activ, CYP2C9 inh, CYP2C19 activ, CYP2C19 inh)
O=C(OCC(=O)c1ccc[nH]1)c1ccc(S(=O)(=O)N2CCCCCC2)cc1	none
CC(C)NC(=O)CSCc1c(Cl)cccc1Cl	none
Cc1nnc(SCC(=O)c2c(N)n(C)c(=O)n(C)c2=O)[nH]c1=O	none
Cc1c(NC(=O)c2ccc(N3CCCC3)c([N+](=O)[O-])c2)cccc1-c1nc2ccccc2s1	CYP2C9 inh 56
O=C(N/N=C/c1cccs1)c1ccc2c(c1)OCO2	none (no result: CYP2C9 activ, CYP2C9 inh, CYP2C19 activ, CYP2C19 inh)
CC(=Nc1ccccc1)Nc1ccccc1	CYP2C19 inh 78.9
Cc1cc2ccccc2n1CCNC(=O)C(C)Oc1ccccc1 (stereo not drawn)	CYP2C9 inh 87, CYP2C19 inh 100
Cc1ccc(N2CN=c3s/c(=C\c4ccccn4)c(=O)n3C2)cc1	none
N#CCSc1nc2c(sc(=S)n2Cc2ccco2)c(=O)n1-c1ccc(F)cc1	CYP2C9 inh 71, CYP2C19 inh 64 (no result: CD11b adhes inh, CD11b adhes enh)
COc1ccc(C(=O)CSc2nnc(COc3ccc(C#N)cc3)n2-c2ccccc2)cc1	none
CCOc1ccc(S(=O)(=O)Nc2ccc(F)cc2)c(C)c1C	CYP2C9 inh 100, CYP2C19 inh 100
